Experimental data published in PubChem BioAssay (NCATS).
Results filed as inconclusive are left out. A call without a number means that no potency is given here. Values without a mark were called inactive. Calls of active or inactive are those of the source. The call rests on the fitted dose curve; in most records, active means well fitted cell-killing curve with a large enough effect; inconclusive means small, poorly fitted or top-dose-only effect; inactive means no such curve, though single readings can be large or run the other way.

assay: qHTS of pediatric cancer cell lines to identify multiple opportunities for drug repurposing: Primary screen for Rh30 cells (AID 1347107); settings: Rh30 rhabdomyosarcoma viability, CellTiter-Glo luminescence, 48 h; series mostly up to 46 µM; further: nearly all actives have a fitted effect of over 75% in size
Procedure, shortened: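 Cells (500-1,000/well) rested 5 h, then received compounds for 48 h; metabolically active cells were measured by CellTiter-Glo luminescence. Final concentrations spanned up to 46 µM (MIPE, 11-point) or 0.59 nM-46 µM (NPC, 8-point) in primary screens, 11-point in follow-ups.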

Row | SMILES | Potency
1 | CC[N+](C)(C)c1cccc(O)c1 | inactive
2 | CC(=O)Oc1cc(C(C)C)c(OCCN(C)C)cc1C | inactive
3 | C[C@@H](O)[C@H]1C(=O)N2C(C(=O)O)=C(SCCN=CN)C[C@H]12 | inactive
4 | CSc1ccc(C(=O)c2[nH]c(=O)[nH]c2C)cc1 | inactive
5 | O=C1CC2(CCCC2)CC(=O)N1CCCCN1CCN(c2ncccn2)CC1 | inactive
6 | NC(=O)c1cn(Cc2c(F)cccc2F)nn1 | inactive
7 | CC(C(=O)O)c1ccc(CC2CCCC2=O)cc1 (configuration not stated) | inactive
8 | CC(=O)[C@@]1(O)CC[C@H]2[C@@H]3CCC4=CC(=O)CC[C@]4(C)[C@H]3CC[C@@]21C | inactive
9 | Cc1cccc(C)c1NC(=O)C(C)N (configuration not stated) | inactive
10 | NC1=NCC2c3ccccc3Cc3ccccc3N12 (configuration not stated) | inactive
11 | CN(C)[C@@H]1C(=O)C(C(N)=O)=C(O)[C@@]2(O)C(=O)C3=C(O)c4c(O)ccc(Cl)c4[C@@H](O)[C@H]3C[C@@H]12 | inactive
12 | CCCCOCCOCCOCc1cc2c(cc1CCC)OCO2 | inactive
13 | CCCOc1ccccc1-c1nc2n[nH]nc2c(=O)[nH]1 | inactive
14 | CCCN(CCC)CCc1cccc2c1CC(=O)N2 | inactive
15 | Cc1scc2c1N(C(=O)CN1CCN(C)CC1)c1ccccc1NC2=O | inactive
16 | CCCCNc1c(C(=O)OCC)c(C)nc2c1cnn2CC | inactive

assay: qHTS of pediatric cancer cell lines to identify multiple opportunities for drug repurposing: Primary screen for Rh41 cells (AID 1347108); settings: Rh41 rhabdomyosarcoma viability, CellTiter-Glo luminescence, 48 h; series mostly up to 46 µM;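 further: luminescence drop marks cytotoxic hits; nearly all actives have a fitted effect of over 70% in size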
Procedure, shortened: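 Cells plated at 500-1,000/well in growth medium, compounds added after 5 h. MIPE tested at 11 points (from 0.78 nM), NPC at 8 points (from 0.59 nM). CellTiter-Glo luminescence after 48 h; concentration-response curves from primary screen.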

Row | SMILES | Potency | activity change, negative = cytotoxic
17 | CN1C(=O)CC[C@H]1c1cccnc1 | inactive | 
18 | CN(C)CCCN1c2ccccc2Sc2ccccc21 | inactive | 
19 | CCCN(CCC)C(=O)C(CCC(=O)O)NC(=O)c1ccccc1 (configuration not stated) | inactive | 
20 | Cc1nc2sccn2c(=O)c1CCN1CCC(=C(c2ccc(F)cc2)c2ccc(F)cc2)CC1 | inactive | 
21 | Brc1c(NC2=NCCN2)ccc2nccnc12 | inactive | 
22 | CC(C)(C)NCC(O)c1cc(O)cc(O)c1 (configuration not stated) | inactive | 
23 | COCCc1ccc(OCC(O)CNC(C)C)cc1 (configuration not stated) | inactive | 
24 | CN(C)CC[C@@H](c1ccc(Br)cc1)c1ccccn1 | inactive | 
25 | C[C@]12CCC(=O)C=C1CC[C@@H]1[C@@H]2C(=O)C[C@@]2(C)[C@H]1CC[C@]2(O)C(=O)CO | inactive | 
26 | OC(CCN1CCCCC1)(c1ccccc1)C1CCCCC1 (configuration not stated) | inactive | 
27 | C[N+](C)(C)CCCCCCCCCC[N+](C)(C)C | inactive | 
28 | COc1ccc2c(c1OC)C(=O)O[C@@H]2[C@H]1c2c(cc3c(c2OC)OCO3)CCN1C | inactive | 
29 | CCCN1C[C@H](CSC)C[C@@H]2c3cccc4[nH]cc(c34)C[C@H]21 | inactive | 
30 | CC(=O)OCC1=C(C(=O)O)N2C(=O)[C@@H](NC(=O)Cc3cccs3)[C@H]2SC1 | inactive | 
31 | NC(Cc1ccc(Cl)cc1)C(=O)O (configuration not stated) |  | 28% [at 0.597 µM]
32 | CCN(CC)CC(=O)Nc1c(C)cccc1C | inactive | 
33 | Cc1cc(C)c(/C=C2\C(=O)Nc3ccccc32)[nH]1 | inactive | 
34 | CCN(CC)CCNC(=O)c1cc(S(C)(=O)=O)ccc1OC | inactive | 

Row | SMILES | Potency | activity change, negative = cytotoxic
35 | CC(N=C(NC#N)Nc1ccncc1)C(C)(C)C (configuration not stated) | inactive | 
36 | O=C(O)CP(=O)(O)O | inactive | 
37 | CC[N+](C)(C)c1cccc(O)c1 | inactive | 
38 | CC(=O)Oc1cc(C(C)C)c(OCCN(C)C)cc1C | inactive | 
39 | C[C@@H](O)[C@H]1C(=O)N2C(C(=O)O)=C(SCCN=CN)C[C@H]12 | inactive | 
40 | CSc1ccc(C(=O)c2[nH]c(=O)[nH]c2C)cc1 | inactive | 
41 | O=C1CC2(CCCC2)CC(=O)N1CCCCN1CCN(c2ncccn2)CC1 | inactive | 
42 | NC(=O)c1cn(Cc2c(F)cccc2F)nn1 | inactive | 
43 | CC(C(=O)O)c1ccc(CC2CCCC2=O)cc1 (configuration not stated) | inactive | 
44 | CC(=O)[C@@]1(O)CC[C@H]2[C@@H]3CCC4=CC(=O)CC[C@]4(C)[C@H]3CC[C@@]21C | inactive | 
45 | Cc1cccc(C)c1NC(=O)C(C)N (configuration not stated) | inactive | 
46 | NC1=NCC2c3ccccc3Cc3ccccc3N12 (configuration not stated) | inactive | 
47 | CN(C)[C@@H]1C(=O)C(C(N)=O)=C(O)[C@@]2(O)C(=O)C3=C(O)c4c(O)ccc(Cl)c4[C@@H](O)[C@H]3C[C@@H]12 | inactive | 
48 | CCCCOCCOCCOCc1cc2c(cc1CCC)OCO2 | inactive | 
49 | CCCOc1ccccc1-c1nc2n[nH]nc2c(=O)[nH]1 | inactive | 
50 | CCCN(CCC)CCc1cccc2c1CC(=O)N2 | inactive | 
51 | Cc1scc2c1N(C(=O)CN1CCN(C)CC1)c1ccccc1NC2=O | inactive | 
52 | CCCCNc1c(C(=O)OCC)c(C)nc2c1cnn2CC | inactive | 
